Test results from the supplement of paper PMC6555819.

Assays:
Experiment in all cases: PBM binding z-score (relative to random genomic background probes); higher = stronger binding; sequences stand for … in GC…GCGATTGACAGCGTAGAATGAAGG
[1] = system: FXR:RXRa (NR concentration 270 nM, RXRa partner concentration 90 nM)
How it was run: (§1)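 Binding z-scores were set against random background probes. The data came from custom Agilent 4×180K protein-binding microarrays carrying double-stranded probes with 34-nt variable regions, incubated 1 h with ligand-free nuclear receptor dimers. Partner-specific antibodies detected binding, and scanned fluorescence was regression-normalized.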

[2] = system: LXRa:RXRa (NR concentration 270 nM, RXRa partner concentration 90 nM)
How it was run: as §1

[3] = system: LXRa homodimer (NR concentration 270 nM)
How it was run: as §1

[4] = system: LXRb:RXRa (NR concentration 270 nM, RXRa partner concentration 90 nM)
How it was run: as §1

[5] = system: LXRb homodimer (NR concentration 270 nM)
How it was run: as §1

[6] = system: PPARa:RXRa (NR concentration 270 nM, RXRa partner concentration 90 nM)
How it was run: as §1

[7] = system: PPARg:RXRa (NR concentration 180 nM, RXRa partner concentration 90 nM)
How it was run: as §1

[8] = system: PPARg:RXRa 270nM:90nM, anti-RXR (NR concentration 270 nM, RXRa partner concentration 90 nM)
How it was run: as §1

[9] = system: PPARg:RXRa 30nM:10nM, anti-RXR (NR concentration 30 nM, RXRa partner concentration 10 nM)
How it was run: as §1

[10] = system: PPARg:RXRa 90nM:30nM, anti-RXR (NR concentration 90 nM, RXRa partner concentration 30 nM)
How it was run: as §1

[11] = system: PPARg:RXRa DBDmut IVT, anti-RXR (DBD mutation: RXRa K156A/R161A, NR concentration 270 nM, RXRa partner concentration 90 nM)
How it was run: as §1

[12] = system: PPARg:RXRa IVT, anti-PPARg (NR concentration 270 nM, RXRa partner concentration 90 nM)
How it was run: as §1

[13] = system: PPARg DBDmut:RXRa IVT, anti-PPARg (DBD mutation: PPARg1 K132A/R137A, NR concentration 270 nM, RXRa partner concentration 90 nM)
How it was run: as §1

[14] = system: PPARg DBDmut IVT, anti-PPARg (DBD mutation: PPARg1 K132A/R137A, NR concentration 270 nM)
How it was run: as §1

[15] = system: PPARg homodimer (NR concentration 180 nM)
How it was run: as §1

[16] = system: PXR:RXRa (NR concentration 270 nM, RXRa partner concentration 90 nM)
How it was run: as §1

[17] = system: PXR homodimer (NR concentration 270 nM)
How it was run: as §1

[18] = system: RARa:RXR (NR concentration 270 nM, RXRa partner concentration 90 nM)
How it was run: as §1

[19] = system: RARa homodimer (NR concentration 270 nM)
How it was run: as §1

[20] = system: RARb:RXRa (NR concentration 270 nM, RXRa partner concentration 90 nM)
How it was run: as §1

Sequence | PBM binding z-score [1] | PBM binding z-score [2] | PBM binding z-score [3] | PBM binding z-score [4] | PBM binding z-score [5] | PBM binding z-score [6] | PBM binding z-score [7] | PBM binding z-score [8] | PBM binding z-score [9] | PBM binding z-score [10] | PBM binding z-score [11] | PBM binding z-score [12] | PBM binding z-score [13] | PBM binding z-score [14] | PBM binding z-score [15] | PBM binding z-score [16] | PBM binding z-score [17] | PBM binding z-score [18] | PBM binding z-score [19] | PBM binding z-score [20]
CAGCCTCGGTCAGGGCCAGTATAGGAGGAACGTT | -0.344 | -0.223 | -0.491 | -0.601 | -1.46 | -0.701 | -0.243 | -1.13 | -1.22 | -1.45 | -0.887 | -0.552 | -1.14 | -2.31 | -0.745 | -0.881 | -0.661 | -0.746 | -0.656 | 2.01
TCTAGTTGGTCCAAGGTCACACACTCGAAATGCG | 3.91 | 3.59 | 1.87 | 3.54 | 0.734 | 4.18 | 4.19 | 5.58 | 4.56 | 5.7 | 2.28 | 3.07 | 1.36 | 0.797 | 3.08 | 4.21 | 1.63 | 4.31 | 1.96 | 3.53
CGTCAAAGTTCAACTAAGGTGACGTAAAGCACGC | 7.03 | 6.44 | 4.17 | 4.04 | 2.05 | 5.05 | 5.01 | 5.86 | 2.52 | 4.48 | 0.538 | 2.53 | -0.0247 | 0.457 | 4.07 | 5.89 | 4.65 | 4.4 | 1.76 | 5.17
ACAGACAGCTGATGAAGGTAACTCAGGCTATCAT | -0.294 | -0.43 | -0.191 | -0.692 | -0.451 | -0.305 | 0.649 | -0.383 | -0.233 | 0.0374 | -0.796 | -0.158 | 0.246 | 0.14 | 0.00151 | -0.216 | -0.158 | 0.0124 | 0.287 | -0.232
CTCGAAAGGTCGTGCTCAGGTGAATATACCAAAC | 5.33 | 4.19 | 0.375 | 3.82 | 0.534 | 5.05 | 2.81 | 3.84 | 1.1 | 2.6 | 0.879 | 2.15 | 0.682 | 0.68 | 1.34 | 3.6 | 0.506 | 4.28 | 0.678 | 3.92
AGAATGAGGTTATACGTAGATCAAGGAAGAAAGT | 2.5 | 2.22 | 0.0848 | 1.72 | 0.172 | 3.25 | 2.25 | 2.12 | 0.826 | 1.62 | 4.05 | 2.17 | 1.37 | 0.946 | 1.39 | 1.25 | 0.179 | 1.97 | 0.408 | 1.58
